Compounds with a hit are over-represented: about 8% of the library has one in this group of screens.
MCF10A rereplic = inducers of DNA re-replication in MCF 10A breast cells. MCF 10A DNA re-replication, Hoechst nuclear intensity, 48 h. Potency, µM (highest dose often 46.1 µM), most hits filed as activators. hit rate 2.9% among 350,000; also: nearly all actives have a fitted effect of over 50% in size
HT1080 IDH1KD tx = HT-1080 IDH1 knockdown cell toxicity (counter line); HT-1080 IDH1 knockdown viability, ATP luminescence, 48 h; Potency, µM (titrated, usually from 46.1 µM), most hits filed as cytotoxic; hit rate 2% among 360,000
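% activity derives from luminescence (CellTiter-Glo), normalised to DMSO and no-cell wells. HT-1080-IDH1KD cells, 750/well, had 48 h compound exposure at 37 °C.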
KB-3-1 tox = kills parental KB-3-1 adenocarcinoma cells | Potency, µM (titrated, usually from 46.1 µM), actives largely listed as cytotoxic | hit rate 1.4% among 400,000 | KB-3-1 viability, CellTiter-Glo ATP luminescence, 72 h; also: nearly all actives have a fitted effect of over 60% in size
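Using CellTiter-Glo luminescence, growth of non-resistant KB-3-1 adenocarcinoma cells is assessed 72 h after pin-tool compound addition at 37 °C. Normalized responses across the concentration series yield fitted curves.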
KB-V1 cytotox = kills drug-selected multidrug resistant KB-V1 cells | KB-V1 MDR cells viability, CellTiter-Glo, 72 h | Potency, µM (titrated, usually from 46.1 µM), most hits filed as cytotoxic | hit rate 3.4% among 400,000; also: nearly all actives have a fitted effect of over 60% in size
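Drug-selected KB-V1 cells, grown in DMEM lacking phenol red with 10% FBS, receive compound titrations; after three days at 37 degrees C, surviving cell ATP is quantified by CellTiter-Glo luminescence and responses normalized and curve-fitted.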
HT1080-NT tox = kills 2HG-producing HT-1080-NT fibrosarcoma cells; HT-1080-NT fibrosarcoma viability, CellTiter-Glo ATP luminescence, 48 h; Potency, µM (highest dose often 46.1 µM), usual class: cytotoxic; hit rate 1.6% among 360,000; AID 686970;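 also: NT is the 2HG producing partner of a matched IDH1 knockdown line; nearly all actives have a fitted effect of over 55% in size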
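A 48-hour cytotoxicity screen used HT-1080-NT cells plated 2 hours before compound delivery. ATP-based CellTiter-Glo luminescence measured viability, normalized to DMSO and no-cell controls.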
SW480 rerep = inducers of DNA re-replication in SW480 colon cancer cells | SW480 DNA re-replication, Hoechst DNA content imaging, 48 h | hit rate 1.8% among 340,000 | AID 624297 | Potency, µM (titrated, usually from 46.1 µM), hits mostly activators; also: nearly all actives have a fitted effect of over 55% in size
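Image-based DNA-content assay: after two days of treatment, nuclei were labelled with the DNA dye Hoechst and imaged, and hits were compounds raising the count of nuclei showing high fluorescence intensity.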
Of the large screens only hits and unclear results are named; the others gave an inactive call; ! = not confirmed by another sample. Calls follow the shape of the dose curve; as a rule, active = well fitted curve in the direction sought with a large enough effect; inconclusive = small, poorly fitted or top-dose-only effect, or another doubt; inactive = no such curve, though single readings can be large; an effect the other way counts as inactive or inconclusive.

Cc1cc(C(=O)CSc2nnnn2-c2ccc(O)cc2)c(C)n1Cc1ccc2c(c1)OCO2	MCF10A rereplic inconclusive, KB-3-1 tox inconclusive, KB-V1 cytotox 15µM
COc1cc(OC)c(NC(=O)N2CCCn3nc(C)cc32)cc1Cl	none (no result: MCF10A rereplic, HT1080 IDH1KD tx, HT1080-NT tox, SW480 rerep)
Cn1c2ccsc2c2ncn(Cc3ccc(F)cc3)c(=O)c21	MCF10A rereplic inconclusive, SW480 rerep 0.26µM (no result: HT1080 IDH1KD tx, HT1080-NT tox)
O=[N+]([O-])c1ccc2c(c1)C=C/C2=C\c1ccccc1	none (no result: MCF10A rereplic, HT1080 IDH1KD tx, HT1080-NT tox, SW480 rerep)
O=C(CC(=O)c1ccccc1)Nc1ccccn1	none
O=C(c1cc2cc(F)ccc2[nH]1)N1CCC(Cc2ccccc2)CC1	MCF10A rereplic 8.2µM
Cn1cccc1/C=C1\SC(=Nc2ccc(O)cc2)NC1=O	MCF10A rereplic 0.58µM, HT1080 IDH1KD tx 0.73µM, KB-3-1 tox 0.29µM, HT1080-NT tox 0.52µM, SW480 rerep 0.46µM
C=CCn1c(C)cc(C(=O)Cn2ncc(Cl)c(Cl)c2=O)c1C	MCF10A rereplic 5.8µM, HT1080 IDH1KD tx 3.26µM, KB-3-1 tox inconclusive, KB-V1 cytotox inconclusive, HT1080-NT tox inconclusive, SW480 rerep 2.91µM
Cc1oc2ncn(CC(C)C)c(=O)c2c1C(=O)N1CCN(c2ccc(F)cc2)CC1	none (no result: MCF10A rereplic, HT1080 IDH1KD tx, HT1080-NT tox, SW480 rerep)
CCCCNS(=O)(=O)c1ccc(S(=O)(=O)N2CCC3(CC2)OCCO3)cc1	KB-V1 cytotox 16µM
COc1cc(NC(=O)Cn2c(C)cc(C)c(C#N)c2=O)cc(OC)c1	none (no result: MCF10A rereplic, HT1080 IDH1KD tx, HT1080-NT tox, SW480 rerep)
Cc1ccc(S(=O)(=O)Nc2cccc3ncccc23)s1	MCF10A rereplic 4.6µM, HT1080 IDH1KD tx inconclusive, KB-3-1 tox 5.8µM, KB-V1 cytotox inconclusive, HT1080-NT tox inconclusive, SW480 rerep inconclusive
COc1ccc(C(=O)c2ccc3oc(-c4ccc(OC)cc4)c(-c4ccc(O)cc4)c3c2)cc1	KB-3-1 tox 18µM, KB-V1 cytotox inconclusive
Cc1cc(NC(=O)Nc2ccc(F)cc2F)n(C)n1	MCF10A rereplic inconclusive, HT1080 IDH1KD tx inconclusive, KB-3-1 tox inconclusive, HT1080-NT tox inconclusive
CCC(C)NC(=O)CSc1ccc(Cl)cc1 (stereo not drawn)	none
O=C(NC1CCCCC1)N1CCN(C2CCCCC2)CC1	none
O=c1c(Cl)c(Cl)cnn1Cc1ccc(F)cc1	MCF10A rereplic 3.66µM, HT1080 IDH1KD tx inconclusive, KB-3-1 tox inconclusive, HT1080-NT tox inconclusive, SW480 rerep 6.51µM
COCCCNC(=O)CC1C[C@H](C(=O)N2CCCCC2)[C@@]2(CCc3ccccc3)c3[nH]c4ccc(OC)cc4c3CCN2C1=O (stereo partly drawn)	SW480 rerep 18.4µM
COc1ccc(-n2ccnc(NCc3ccc(Cl)cc3)c2=O)cc1	none (no result: MCF10A rereplic, HT1080 IDH1KD tx, HT1080-NT tox, SW480 rerep)
O=C(CCS(=O)(=O)Cc1ccccc1)N1CCc2ccccc2C1	KB-V1 cytotox 16µM
COC(=O)c1ccc(COc2cccc3c2CCN(Cc2cccc(C)c2)C3=O)o1	MCF10A rereplic inconclusive, KB-3-1 tox inconclusive, KB-V1 cytotox 16µM, SW480 rerep inconclusive
O=[N+]([O-])c1ccc(O)c2ncccc12	MCF10A rereplic 14.6µM!, HT1080 IDH1KD tx 16.4µM, KB-3-1 tox inconclusive, KB-V1 cytotox inconclusive, HT1080-NT tox 6.51µM, SW480 rerep 7.31µM
Cc1ccc(CSc2ccc3nnc(-c4cccnc4)n3n2)cc1	KB-V1 cytotox inconclusive
CCc1nnc(NC(=O)CSc2nccn2Cc2ccc(Cl)cc2)s1	none (no result: MCF10A rereplic, HT1080 IDH1KD tx, HT1080-NT tox, SW480 rerep)
CCOc1ccc(OCC)c(NC(=O)CCC(=O)N2CCOc3ccccc32)c1	KB-V1 cytotox inconclusive (no result: MCF10A rereplic, HT1080 IDH1KD tx, HT1080-NT tox, SW480 rerep)
CCCn1c2ccccc2c2cnn(CC(=O)NCCCN3CCN(c4ccccc4)CC3)c(=O)c21	MCF10A rereplic inconclusive, HT1080 IDH1KD tx inconclusive, HT1080-NT tox 18µM, SW480 rerep inconclusive
COC(=O)c1sccc1NC(=O)c1cccnc1	none
CCC(=O)Nc1ccc(C)cc1-c1nc2ccccc2n(C(C)C(=O)Nc2ccccc2CC)c1=O (stereo not drawn)	none (no result: MCF10A rereplic, HT1080 IDH1KD tx, HT1080-NT tox, SW480 rerep)
COc1ccc(OC)c(NC(=O)c2cnn(-c3ccc(C)cc3)c2C2CCNCC2)c1	none (no result: MCF10A rereplic, HT1080 IDH1KD tx, HT1080-NT tox, SW480 rerep)
Cc1ccc(-c2noc(-c3ccccc3C(=O)N3CCOCC3)n2)cc1	none
COc1ccc(OC)c(NC(=O)CN2CCC(C(=O)c3ccc(C)cc3)CC2)c1	MCF10A rereplic 18.4µM, HT1080 IDH1KD tx inconclusive, KB-3-1 tox inconclusive, KB-V1 cytotox 8.2µM
COc1ccc2[nH]c3c(c2c1)CCN1C(=O)C(CC(=O)NCCc2ccccn2)C[C@H](C(=O)N2CCCCC2)[C@@]31CCc1ccccc1 (stereo partly drawn)	SW480 rerep inconclusive
COc1ccccc1/C=C/C(=O)c1ccccc1	MCF10A rereplic 26µM, SW480 rerep inconclusive
COc1ccc(/C=C2/SC(=O)N(CCNC(=O)C3COc4ccccc4O3)C2=O)cc1 (stereo not drawn)	KB-V1 cytotox inconclusive
Cc1ccc(S(=O)(=O)N2CCCC2)cc1S(=O)(=O)N1CCCC1	KB-V1 cytotox inconclusive
COCCCNC(=O)CN1C(=O)c2c(c3ccccc3n2C)C1c1ccc(OC)cc1 (stereo not drawn)	none (no result: MCF10A rereplic, HT1080 IDH1KD tx, HT1080-NT tox, SW480 rerep)
COc1ccc(OC)c(CCNC(=O)c2nc(-c3ccc(Cl)cc3)n3c2CCCCC3)c1	KB-3-1 tox inconclusive (no result: MCF10A rereplic, HT1080 IDH1KD tx, HT1080-NT tox, SW480 rerep)
CCCCn1c(-c2cccc(Br)c2)nc2cc3[nH]c(=O)c(C(C)C)nc3cc21	MCF10A rereplic 18.4µM, KB-3-1 tox inconclusive, SW480 rerep inconclusive
